# Source: ChEMBL document CHEMBL1961873, “Compounds: GSK PKIS; Assays: Nanosyn kinase panel” (2012)
# Biological target: Non-receptor tyrosine-protein kinase TYK2 (Homo sapiens) (UniProt P29597)
# Conditions: at 1 µM
# 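Further: values are mean percent inhibition of TYK2 kinase.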
# Chain of Non-receptor tyrosine-protein kinase TYK2 (Homo sapiens) (P29597 whole entry): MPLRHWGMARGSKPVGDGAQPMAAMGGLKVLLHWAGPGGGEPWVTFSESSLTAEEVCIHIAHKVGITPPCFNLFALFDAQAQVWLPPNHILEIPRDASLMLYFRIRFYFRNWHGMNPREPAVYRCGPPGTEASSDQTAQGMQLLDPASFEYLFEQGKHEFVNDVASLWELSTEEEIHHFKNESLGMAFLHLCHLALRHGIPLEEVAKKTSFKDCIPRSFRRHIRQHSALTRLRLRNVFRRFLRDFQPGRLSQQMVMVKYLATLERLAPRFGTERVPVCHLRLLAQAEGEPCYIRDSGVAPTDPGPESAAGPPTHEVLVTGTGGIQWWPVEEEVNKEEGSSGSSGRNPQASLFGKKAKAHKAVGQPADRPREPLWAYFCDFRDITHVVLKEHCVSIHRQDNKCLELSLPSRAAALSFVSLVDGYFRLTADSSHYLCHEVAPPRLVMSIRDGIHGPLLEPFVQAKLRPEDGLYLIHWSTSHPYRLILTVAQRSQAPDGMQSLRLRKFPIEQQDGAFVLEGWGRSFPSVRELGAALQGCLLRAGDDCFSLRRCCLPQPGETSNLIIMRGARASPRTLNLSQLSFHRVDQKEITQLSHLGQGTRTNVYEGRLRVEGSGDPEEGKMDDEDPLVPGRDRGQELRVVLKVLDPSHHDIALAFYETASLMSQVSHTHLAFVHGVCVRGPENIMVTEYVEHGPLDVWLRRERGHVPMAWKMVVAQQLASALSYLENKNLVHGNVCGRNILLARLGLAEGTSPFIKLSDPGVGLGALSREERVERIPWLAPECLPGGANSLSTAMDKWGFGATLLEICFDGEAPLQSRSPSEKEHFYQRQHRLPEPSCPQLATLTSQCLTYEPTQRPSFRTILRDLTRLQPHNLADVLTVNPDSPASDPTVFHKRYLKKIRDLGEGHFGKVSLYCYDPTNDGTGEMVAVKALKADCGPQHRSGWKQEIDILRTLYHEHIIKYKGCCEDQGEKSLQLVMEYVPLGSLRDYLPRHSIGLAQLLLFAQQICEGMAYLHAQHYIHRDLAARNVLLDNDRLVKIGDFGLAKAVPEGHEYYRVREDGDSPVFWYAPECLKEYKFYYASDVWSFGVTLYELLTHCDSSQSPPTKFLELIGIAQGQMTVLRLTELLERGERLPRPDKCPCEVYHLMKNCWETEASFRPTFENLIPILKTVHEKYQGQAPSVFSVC
row,Structure (SMILES),inhibition [%]
1,Fc1cccc(COc2ccc(Nc3ncnc4sc(-c5cccs5)cc34)cc2Cl)c1,1.15
2,CC1=C(C(=O)Nc2ccc3[nH]ncc3c2)C(c2ccc(F)cc2)NC(=O)N1 (stereo unspecified),26.3
3,CCn1c(-c2nonc2N)nc2c(N3CCCC3)nccc21,4.26
4,NS(=O)(=O)c1ccc(N/N=C2\C(=O)Nc3ccc(C(=O)NCCc4c[nH]cn4)cc32)cc1,0.3
5,CC(C)=Cc1cccc2c1/C(=N/Nc1ccc(S(N)(=O)=O)cc1)C(=O)N2,20.7
6,COc1cc2ncn(-c3cc(O[C@H](C)c4ccccc4Cl)c(C(N)=O)s3)c2cc1OC,-0.12
7,COc1cc2ncn(-c3cc(O[C@@H](C)c4ccccc4Cl)c(C(N)=O)s3)c2cc1OC,-4.63
8,Fc1cccc(COc2ccc(Nc3ncnc4cc(-c5ccc[nH]5)sc34)cc2Cl)c1,0.5
9,CN1CCC(C(=O)Nc2n[nH]c3nnc(-c4ccccc4)cc23)CC1,-0.97
10,Cn1cc(C=C2C(=O)Nc3cccnc32)c2ccccc21,0.73
11,COc1ccc(-c2nn3ncccc3c2-c2ccnc(Nc3ccc(Cl)c(C(F)(F)F)c3)n2)cc1,1.02
12,NC(=O)c1cccc(Nc2nccc(Nc3cccc4[nH]ncc34)n2)c1,39.1
13,COc1ccc(-c2ccncc2)cc1C(N)=O,-3.25
14,CS(=O)(=O)CCN(CC#N)Cc1ccc(-c2ccc3ncnc(Nc4ccc(OCc5cccc(F)c5)c(Cl)c4)c3c2)o1,-4.41
15,CNC(=O)c1cncc(/C=C/c2c(Cl)cccc2Cl)c1,-3.44
16,CCn1c(-c2nonc2N)nc2c(C#CC(C)(C)O)nc(CN3CCCC3)cc21,-0.89
